TEAD-YAP inh = TEAD-YAP interaction inhibition; HEK-TIYL cells, TEAD-Gal4/YAP UAS-luciferase luminescence; inhibition, % at 9.12 µM; 1.4% of 640,000 active; AID 1259422; in the data active = inhibition above about 32%;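 also: 0% = median of test compound wells and 100% = reference inhibitor wells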
GPR151 activ = human GPR151 activation | 1% of 650,000 active | PathHunter beta-arrestin GPR151 cells, luminescence | Q8TDV0 | AID 1508602 | activation, % at 11.2 µM; in the data active = activation above about 4.9%;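 also: 0% = median of compound wells and 100% = cells with positive control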
Target sequence (Q8TDV0 whole entry, looked up): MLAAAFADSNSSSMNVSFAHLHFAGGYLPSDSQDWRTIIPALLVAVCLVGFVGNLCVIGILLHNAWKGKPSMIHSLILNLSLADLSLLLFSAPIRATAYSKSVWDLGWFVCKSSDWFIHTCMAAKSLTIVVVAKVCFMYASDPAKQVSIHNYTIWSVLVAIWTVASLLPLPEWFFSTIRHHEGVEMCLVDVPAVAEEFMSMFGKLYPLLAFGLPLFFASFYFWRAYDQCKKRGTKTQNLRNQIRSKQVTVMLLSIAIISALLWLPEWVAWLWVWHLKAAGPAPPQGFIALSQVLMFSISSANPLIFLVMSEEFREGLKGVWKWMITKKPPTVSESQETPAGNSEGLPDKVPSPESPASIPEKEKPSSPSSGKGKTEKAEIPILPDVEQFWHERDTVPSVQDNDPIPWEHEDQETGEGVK
FBW7 activator = human FBW7 E3 ligase activation, primary screen; Q969H0; AlphaScreen FBW7–phospho-cyclin E peptide binding, activator screen; normalized activity (activation), % at 26.1 µM; 0.13% of 650,000 active; AID 1259310; in the data active = normalized activity above about 1.9%;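 also: purified mutant Fbw7 with reduced substrate affinity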
MITF inh = inhibitors of human MITF. inhibition, % at 2.6 µM. AID 1259374. 0.91% of 650,000 active. AlphaScreen MITF homodimerization, bead proximity signal; in the data active = inhibition above about 50%;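 also: 0% = vehicle wells with protein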
GPR151 confirm = confirmation of human GPR151 activators; shares compounds with GPR151 activ; GPR151 PathHunter beta-arrestin cells, luminescence, 90 min; % of EA-reagent control over plate median; activation, % at 11.2 µM; 6,700 tested, under 10 active; AID 1508609;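 active = mean percent activation across replicates above the confirmation screen cutoff of 4.91%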
GPR119 ag = activates human GPR119 in a GPR151 counter-screen. shares compounds with GPR151 activ. 0.3% of 6,700 active. activation, % at 11.2 µM. GPR119 PathHunter beta-arrestin cells, luminescence, 90 min; 0 = compound-well median, 100 = enzyme-acceptor control;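 active = mean percent activation in the counterscreen above 29.09%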;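 also: counterscreen on off-target GPR119 to flag nonselective hits from the GPR151 activator screen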
Numbers without * were called inactive; . = not tested or not shown; ! = a repeat was not active. Hits are enriched below; roughly 3.5% of the tested compounds scored in any of these assays.

SMILES | TEAD-YAP inh | GPR151 activ | FBW7 activator | MITF inh | GPR151 confirm | GPR119 ag
Cc1ccc(-n2nc3c(c2NC(=O)COc2ccc(Cl)cc2)CS(=O)(=O)C3)c(C)c1 | -6 | 0 | 1 | 8 | . | .
CN1CCN(c2nc(NC3CCCCC3)c3ccccc3n2)CC1 | 4 | 12* | 0 | -33 | 0 | 18
COc1ccc(N=C2SC(CC(=O)Nc3ccc(OC)cc3OC)C(=O)N2C)cc1 (stereo not drawn) | 0 | 6.6* | 0 | -4 | 4 | 2
Cc1ccc(-c2ccc3c(c2)CC(CNC(=O)CCc2ccco2)O3)nc1 (stereo not drawn) | -45 | 6.4* | 0 | -1 | 1 | 13
CCC(C)c1ccccc1OCCON1C(=O)CCC1=O (stereo not drawn) | 8 | 7.1* | 0 | -21 | 2 | 2
O=C(OCCOc1ccc(Br)cc1)c1cccnc1Cl | 4 | 1 | 0 | -6 | . | .
CCCn1c(=O)c2ccccc2n2c(SCC(N)=O)nnc12 | 6 | 1 | 0 | 12 | . | .
Clc1ccc(OCCCCN2CCNCC2)cc1 | -15 | 2 | 0 | -2 | . | .
O=C(NCc1ccc(Cl)cc1Cl)Nc1ccccc1 | -45 | -1 | 1 | 14 | . | .
CC(C)C(C)NC(=O)CSc1nnc(COc2ccccc2Cl)o1 (stereo not drawn) | 10 | 7.7* | 0 | 8 | -1 | -3
COc1ccc(Cc2nnc(SCC(=O)Nc3ccc(F)cc3)o2)cc1 | 2 | 0 | 0 | -2 | . | .
Cc1ccc(NC(=O)c2cc3c(n(-c4ccc(C)cc4)c2=O)CCCC3=O)cc1 | -17 | -1 | 0 | 0 | . | .
CCOc1ccc(C2C(C#N)=C(N)OC3=C2C(=O)CC(C)(C)C3)cc1 (stereo not drawn) | 0 | 8.0* | 0 | -5 | 0 | -10
COCCCNC(=O)c1cc2c(=O)[nH]c3ccccc3c2s1 | -5 | 0 | 0 | 19 | . | .
CCC(c1nnnn1C(C)(C)CC)N1CCN(Cc2ccccc2)CC1 (stereo not drawn) | -9 | 6.3* | 0 | 4 | -1 | -13
CCOc1cc(/C=c2/sc3nc4ccccc4n3c2=O)cc(I)c1O | 13 | 5.1* | 0 | 3 | 1 | 15
CSc1nsc(SC)c1NC(=O)Nc1cccc([N+](=O)[O-])c1 | 15 | -1 | 1 | 7 | . | .
COc1ccc(C2/C(=C(\O)c3ccccc3)C(=O)C(=O)N2c2nc3ccccc3s2)c(OC)c1 (stereo not drawn) | 20 | 0 | 0 | 18 | . | .
CCOCCCNC(=O)c1ccc2c(c1)nc(C)n2-c1ccc(OCC)cc1 | -8 | -2 | 0 | -8 | . | .
CC(NC(=O)CSc1nc2ccccc2c(=O)n1CCCO)c1ccccc1 (stereo not drawn) | 6 | 6.5* | 0 | 9 | 0 | -2
CN(Cc1ccno1)C(=O)CC1C(=O)NCCN1Cc1ccc2ccccc2c1 (stereo not drawn) | 5 | 3 | 0 | 13 | . | .
CC1=NNC(=O)C1CC(=O)N/N=C/c1ccc(C(C)C)cc1 (stereo not drawn) | 0 | -1 | 0 | 6 | . | .
Cc1ccc(N(C(=O)CCc2ccccc2)C2C=CS(=O)(=O)C2)cc1C (stereo not drawn) | 9 | 5.4* | 0 | 0 | 0 | 3
Cc1noc(C)c1-c1cc(NCCCN2CCCC2=O)ncn1 | -4 | 5.9* | 0 | 2 | -1 | -7
COC(=O)c1cnn(C(=O)c2ccc(OC)cc2)c1N | -4 | 6.2* | 0 | 6 | 0 | 0
SMILES | TEAD-YAP inh | GPR151 activ | FBW7 activator | MITF inh | GPR151 confirm | GPR119 ag
O=C1C(Cl)=C(N2CCN(Cc3ccccc3)CC2)C(=O)c2ccccc21 | 8 | 1 | 0 | 11 | . | .
Nn1c(SCC(=O)Nc2cccc(F)c2)nnc1-c1ccc(Cl)cc1 | 1 | 6.2* | 0 | -6 | 0 | 2
O=[N+]([O-])c1ccccc1S(=O)(=O)NCc1ccco1 | -23 | 7.1* | 0 | 14 | 0 | 13
COc1ccc(CCNC(=O)c2cccc(Nc3nc4ccccc4n3C)c2)cc1 | -11 | 3 | 0 | 0 | . | .
CCc1ccc2[nH]c3nc(N/N=C/c4ccc(O)cc4)nnc3c2c1 | -5 | 2 | 0 | -2 | . | .
N#Cc1c(NC(=O)c2nn3c(C(F)(F)F)cc(-c4cccs4)nc3c2Cl)sc2c1CCCC2 | -1 | 9.2* | 0 | -3 | 1 | 20
O=C(c1cccc(F)c1F)N1CCCCCC1 | 9 | 4.9* | 1 | 8 | 0 | -5
Cc1ccc(OCCCCn2cnc3ccccc3c2=O)cc1 | 2 | 5.5* | 0 | 10 | 0 | -4
Cc1ccc(C2C3=C(Nc4c2c(=O)[nH]c(=O)n4C)c2ccccc2C3=O)cc1 (stereo not drawn) | 1 | -1 | 0 | -2 | . | .
CCCC(=O)ON1C(=O)c2cccc3cccc(c23)C1=O | -3 | 5.5* | 0 | 20 | 0 | 14
CC1(CC(=O)N/N=C/c2cccc(OC3CSC3)c2)OCCO1 | -3 | 5.9* | 0 | 12 | 0 | 2
Cc1c(C(=O)CSc2ccc(F)cc2F)sc2ncnn12 | -8 | 5.9* | 0 | 10 | 0 | 7
CCN(CC)C(=O)CSc1nnc2c3ccccc3nc(C(C)(C)C)n12 | -2 | -1 | 1 | 11 | . | .
COc1ccc(-c2cc(C(=O)Nc3sc(C)c(C)c3C(N)=O)c3ccccc3n2)cc1 | 5 | 0 | 0 | 14 | . | .
CC(=O)Nc1ccc(Nc2nc(Nc3nccc4ccccc34)ncc2C)cc1 | 8 | 0 | 0 | 3 | . | .
O=C1CS/C(=N\N=C\c2ccc(O)cc2)N1 | -2 | 7.4* | 0 | 9 | 0 | -6
Nc1cc(C(=O)OCC(=O)Nc2cccc(S(N)(=O)=O)c2)ccc1Cl | 2 | 6.4* | 0 | 9 | 0 | -3
COC(=O)c1ccccc1N=C/C(C(=O)C(F)(F)F)=C(\O)c1cccs1 | -16 | -1 | 0 | 5 | . | .
Cc1ccc(NC(=O)C(=O)/C=C(\O)c2ccccc2)cc1Cl | -46 | -1 | 1 | 25 | . | .
O=C(O)[C@H]1/C(=C/CO)O[C@@H]2CC(=O)N21 | -7 | 4.9*! | 0 | -1 | 0 | 3
Oc1c(C(c2cccnc2)N2CCOCC2)cc(Cl)c2cccnc12 (stereo not drawn) | 17 | 0 | 0 | 42 | . | .
COc1ccc(C(=O)Nc2nc3ccccc3n2C)cc1 | 6 | -5 | 0 | 0 | . | .
CCc1ccc(NC(=O)CSc2nc3ccccc3c(=O)n2CCc2ccccc2)cc1 | -2 | 5.8* | 0 | -6 | -1 | -12
NS(=O)(=O)c1ccc(NC(=S)NC(=O)C(c2ccccc2)c2ccccc2)cc1 | -5 | 5.4* | 0 | 2 | 0 | -6
COc1ccccc1NC(=O)c1cc2ccccc2oc1=Nc1ccc(Cl)cc1Cl | -19 | 9.2* | 0 | -2 | 0 | 9

Screens: PubChem, The Scripps Research Institute Molecular Screening Center
